Source: PubChem BioAssay (Tox21)
Results filed as inconclusive are left out. Active and inactive are the calls of the source. Calls come from the whole dose curve; as a rule, active = well fitted activation curve with a large enough effect in the signal ratio in the repeat runs, with a control signal flat (not every such curve was filed as active); inconclusive = weak or mixed curves; inactive = flat fitted curve, though single readings scatter; the % refers to the signal ratio.

assay: qHTS assay for small molecule activators of the heat shock response signaling pathway (AID 743210); settings: HeLa HSE-bla reporter, beta-lactamase ratio, 5 h; series mostly up to 62.6 µM
Description: U.S. Tox21 Program National Center for Advancing Translational Sciences [NCATS] NIH Chemical Genomics Center [NCGC] U.S. Environmental Protection Agency [EPA] National Institutes of Environmental Health Sciences [NIEHS] National Toxicology Program [NTP] U.S. Food and Drug Administration [FDA] Tox21 Assay Overview: Various chemicals, environmental and physiological stress conditions may lead to the activation of heat shock response/ unfolded protein response (HSR/UPR). There are three heat shock transcription factors (HSFs) (HSF-1, -2, and -4) mediating transcriptional regulation of the human HSR. To identify the compounds that activate HSR signaling, HSE-bla HeLa cell line (Invitrogen, Carlsbad, CA, USA) containing a beta-lactamase reporter gene under the control of the heat shock response elements was used to screen the Tox21 10K compound library.
Tox21 Assay Protocol Summary: The CellSensor HSE-bla HeLa cells (Invitrogen, Carlsbad, CA, USA) were dispensed at 1500 cells/6uL/well into 1536-well black wall/clear bottom plates using a Multidrop combi (Thermo Fisher Scientific, Waltham, MA) dispenser. After the assay plates were incubated at 37 C and 5% CO2 overnight, 23 nL of compounds dissolved in DMSO, positive controls or DMSO only was transferred to the assay plate by a Pintool station (Kalypsys, San Diego, CA). The plates were incubated at 37 C for 5 h. After 1 uL of LiveBLAzerTM B/G FRET substrate was added using a Flying Reagent Dispenser (Beckman Coulter, Indianapolis, IN, USA), the plates were incubated at room temperature for 2.5 h, and fluorescence intensity was measured by an Envision plate reader (PerkinElmer, Shelton, CT).
% is set by controls: 0 for no effect and ±100 for the full control effect.

SMILES	outcome	activation
CC(C)(C)C(=O)NCCCC(=O)O	inactive	–
C=CCN(CC=C)CC=C	inactive	–
C[C@@H]1NC(=O)[C@@H](N)CNC(=O)[C@H](C2CCNC(N)=N2)NC(=O)/C(=C/NC(N)=O)NC(=O)[C@H](CNC(=O)C[C@@H](N)CCCN)NC1=O (stereo not given in full)	–	-0.65% [at 0.55 µM] (inactive)
O=C(OOC(=O)c1ccccc1)c1ccccc1	inactive	–
Cc1ccc(OC(=O)CC(C)C)cc1	inactive	–
COC(=O)N/N=C/c1c[n+]([O-])c2ccccc2[n+]1[O-]	inactive	–
CCCCCCCCCCCCCCCCN(C)C	–	-0.814% [at 5.95 µM] (inactive)
CCCCC(CC)CCC(CC(C)C)OS(=O)(=O)O (stereo not given)	inactive	–
C=CCCCCCCCCOC(C)=O	inactive	–
Clc1ccc2c(c1)Nc1ccccc1S2	inactive	–
COc1cc(S(N)(=O)=O)cc(C(=O)O)c1OC	inactive	–
CCCCCCCC(=O)N(C)C	inactive	–
CCC(C)SSC(C)CC (stereo not given)	inactive	–
COCCCOc1cc(C[C@@H](C[C@H](N)[C@@H](O)C[C@H](C(=O)NCC(C)(C)C(N)=O)C(C)C)C(C)C)ccc1OC	inactive	–
CCCCCCCCCCCCCCBr	inactive	–
CCCCCCCCCCCC(C)=O	inactive	–
CCCCCCC(O)CO (stereo not given)	inactive	–
COc1cc(NS(=O)(=O)c2ccc(N)cc2)ncn1	inactive	–
N=C(N)N1CCc2ccccc2C1	–	-0.5% [at 5.95 µM] (inactive)
COC(=O)c1ccccc1Cl	inactive	–

SMILES	outcome	activation
CC[C@@]1(c2ccccc2)NC(=O)N(C)C1=O	inactive	–
COc1cnc(NS(=O)(=O)c2ccc(N)cc2)nc1	inactive	–
Cc1cc2c(cc1CC(=O)c1sccc1S(=O)(=O)Nc1onc(C)c1Cl)OCO2	inactive	–
CN(C)c1cc(NC(=O)CNC(C)(C)C)c(O)c2c1C[C@H]1C[C@H]3[C@H](N(C)C)C(=O)C(C(N)=O)=C(O)[C@@]3(O)C(=O)C1=C2O	inactive	–
O=C(CCBr)N1CCN(C(=O)CCBr)CC1	inactive	–
CC(C)(C)c1ccc(C(=O)CCCCl)cc1	inactive	–
CCCCCCCCCCCCCCCC(=O)OC	inactive	–
COc1ccccc1N1CCN(CC(O)COc2cc(OC)c(OC)c(OC)c2)CC1 (stereo not given)	inactive	–
CCCCCCCCCCCBr	inactive	–
CC(=O)Nc1ccc(OCCOCCOc2ccc(NC(C)=O)cc2)cc1	inactive	–
CCC(C)c1nccnc1OC (stereo not given)	inactive	–
N#Cc1cc(NC(=O)C(=O)O)c(Cl)c(NC(=O)C(=O)O)c1	inactive	–
CC(C)=CCC/C(C)=C\C#N	inactive	–
CN1C(CCl)Nc2cc(Cl)c(S(N)(=O)=O)cc2S1(=O)=O (stereo not given)	inactive	–
CCCCCCCOC(C)=O	inactive	–
CCOc1ccccc1OCCN[C@H](C)Cc1ccc(OC)c(S(N)(=O)=O)c1	inactive	–
CCOC(=O)CC(C(C)=O)C(C)=O	inactive	–
COC(C)(C)CC(C)=O	inactive	–
NNC(=O)OCc1ccccc1	inactive	–
CCOCCOCCOC(C)=O	inactive	–
